Assay results reported in the supplement of paper PMC11018630.
Where a name gives a salt, the structure may show the parent alone. ± gives the standard deviation of the averaged measurements. In all, about 1,100 compounds were measured (“day of extracellular matrix detachment from plate”: median about 16, lowest 2% from about 10 on). This excerpt belongs to a sample that is enriched for the lowest values. Where a SMILES comes first, the peptide text is derived from it. Bridges are numbered along the chain shown (N, C = ends). [ ]: non-standard residue; d: D form. Orn = NCCC[C@H](N)C(=O)O; Mpa = O=C(O)CCS

system: RDEB dermal fibroblasts EB71; experiment: day of extracellular matrix detachment from plate (days); higher = delayed detachment (less fibrotic matrix); conditions: compound concentration: 10 uM

SMILES | day of extracellular matrix detachment from plate
O=c1sn(-c2cccc3ccccc23)c(=O)n1Cc1ccccc1 [Tideglusib] | 18.7 ± 4
CC1(C)Cc2c(-c3ccccc3)c(-c3ccc(Cl)cc3)c(CC(=O)O)n2C1 [Licofelone] | 16
NC(=O)c1ccc(I)c([N+](=O)[O-])c1 [Iniparib (BSI-201)] | 12.3 ± 1.1
CCOc1ccc(NC(C)=O)cc1 [Phenacetin] | 12
CC(=O)Nc1ccc(O)cc1 [Acetaminophen] | 11
CC(=O)Nc1ccccc1 [Acetanilide] | 10 ± 1.7
C=C1[C@H](CO)[C@@H](O)C[C@@H]1n1cnc2c(=O)[nH]c(N)nc21 [Entecavir Hydrate] | 12.7 ± 2.9
CCOc1nc2cccc(C(=O)OCc3oc(=O)oc3C)c2n1Cc1ccc(-c2ccccc2-c2noc(=O)[nH]2)cc1 [Azilsartan Medoxomil] | 19 ± 1.7
CCCCCC(=O)O[C@]1(C(C)=O)CC[C@H]2[C@@H]3CCC4=CC(=O)CC[C@]4(C)[C@H]3CC[C@@]21C [Hydroxyprogesterone caproate] | 20
C[C@@H]1C[C@H]2[C@@H]3CCC4=CC(=O)C=C[C@]4(C)[C@@]3(Cl)[C@@H](O)C[C@]2(C)[C@@]1(OC(=O)c1ccco1)C(=O)CCl [Mometasone furoate] | 29.5 ± 7.1
C[C@H](Cc1cc2c(c(C(N)=O)c1)N(CCCO)CC2)NCCOc1ccccc1OCC(F)(F)F [Silodosin] | 11
CCCC(=O)OCOC(=O)C1=C(C)NC(C)=C(C(=O)OC)C1c1cccc(Cl)c1Cl (stereo not drawn) [Clevidipine Butyrate] | 19.3 ± 6.3
CC(=O)OCC(=O)[C@H]1CC[C@H]2[C@@H]3CCC4=CC(=O)CC[C@]4(C)[C@H]3CC[C@]12C [Deoxycorticosterone acetate] | 13
C=C1/C(=C\C=C2/CCC[C@]3(C)[C@@H]([C@H](C)CCCC(C)C)CC[C@@H]23)C[C@@H](O)C[C@@H]1O [Alfacalcidol] | 36
CCCCCCCC(=O)N[C@H](CN1CCCC1)[C@H](O)c1ccc2c(c1)OCCO2 [Eliglustat Tartrate] | 18.3 ± 7.6
COc1ccc(-c2ccc3cc(C(=O)O)ccc3c2)cc1C12CC3CC(CC(C3)C1)C2 [Adapalene] | 16
Cc1c(F)cc(C(=O)NC2CC2)cc1-c1ccc(C(=O)NCC(C)(C)C)cn1 | 16 ± 1.4
CCCCCCCCCCCCCCCC(=O)O[C@@H]1[C@@H](O)[C@@H](O)[C@@H]([C@H](NC(=O)[C@@H]2C[C@@H](CCC)CN2C)[C@H](C)Cl)O[C@@H]1SC [Clindamycin palmitate HCl] | 18
Cc1cn([C@H]2O[C@@H](CO)[C@H](O)[C@H]2F)c(=O)[nH]c1=O [Clevudine] | 15.3 ± 2.3
O=C(O)CCCN1CCC(O[C@@H](c2ccc(Cl)cc2)c2ccccn2)CC1 [Bepotastine Besilate] | 18.7 ± 4
CCOc1ccc(C[C@H]2NC(=O)CCSSC[C@@H](C(=O)N3CCC[C@H]3C(=O)N[C@@H](CCCN)C(=O)NCC(N)=O)NC(=O)[C@H](CC(N)=O)NC(=O)[C@H]([C@@H](C)O)NC(=O)[C@H]([C@@H](C)CC)NC2=O)cc1 [Atosiban Acetate] ([Mpa][dY](Et)ITNCP[Orn]G-NH2; disulfide 1-6) | 19 ± 3
C=C1c2cccc(O)c2C(=O)C2=C(O)[C@]3(O)C(=O)C(C(N)=O)=C(O)[C@@H](N(C)C)[C@@H]3[C@@H](O)[C@H]12 [Methacycline HCl] | 17 ± 1.7

SMILES | day of extracellular matrix detachment from plate
C[C@H]1C[C@@H]2[C@H](C(=O)C[C@@]3(C)[C@H]2CC[C@]3(O)C(=O)CO)[C@@]2(C)C=CC(=O)C=C12 [Methylprednisone] | 18.3 ± 4
C[C@]12C=CC(=O)C=C1CC[C@@H]1[C@@H]2C(=O)C[C@@]2(C)[C@H]1CC[C@]2(O)C(=O)CO [Prednisone] | 10.3 ± 1.1
C[C@H]1C[C@H]2[C@@H]3CCC4=CC(=O)C=C[C@]4(C)[C@H]3C(=O)C[C@]2(C)[C@@]1(O)C(=O)CO [Meprednisone] | 18.3 ± 8.1
CCOC(=O)C1=C[C@@H](OC(CC)CC)[C@H](NC(C)=O)[C@@H](N)C1 [Oseltamivir Phosphate] | 20 ± 1.7
OC1(c2ccc(Cl)c(C(F)(F)F)c2)CCN(CCCC(c2ccc(F)cc2)c2ccc(F)cc2)CC1 [Penfluridol] | 25.5 ± 5
Cc1nc(C)c(Cl)c(O)c1Cl [Clopidol] | 18 ± 1.7
NC(=O)N1CCC(CC(=O)N2CCC([C@H]3c4ncc(Br)cc4CCc4cc(Cl)cc(Br)c43)CC2)CC1 [Lonafarnib] | 25
CCOC(=O)C1=C(C)NC(C)=C(C(=O)OCC)C1c1ccccc1/C=C/C(=O)OC(C)(C)C [Lacidipine] | 19.3 ± 6.3
CCC(=O)NCC[C@@H]1CCc2ccc3c(c21)CCO3 [Ramelteon] | 9.67 ± 1.1
Cc1ccc(C(=O)c2ccc(CC(=O)O)n2C)cc1 [Tolmetin Sodium] | 19.3 ± 1.1
COc1nc(C)nc(Cl)c1NC1=NCCN1 [Moxonidine] | 10 ± 1.7
Clc1cccc(Cl)c1NC1=NCCN1 [Clonidine HCl] | 11 ± 1.7
O=S(=O)(O)CCCS(=O)(=O)O [Eprodisate (disodium)] | 18
FC(F)(F)c1ccc(/C=C/c2nc(COc3ccc(CCCCn4ccnn4)cc3)co2)cc1 [Mubritinib (TAK 165)] | 15.7 ± 6.3
Cc1nc(C(=O)NCC(=O)O)c(O)c2ccc(Oc3ccccc3)cc12 | 23.7 ± 2.3
Nc1nc(=O)c2nc(CNc3ccc(C(=O)N[C@@H](CCC(=O)O)C(=O)O)cc3)cnc2[nH]1 [Folic acid] | 17
O=C1CCc2cc(OCCCCc3nnnn3C3CCCCC3)ccc2N1 [Cilostazol] | 10.3 ± 1.1
O=C1CCc2ccc(OCCCCN3CCN(c4cccc(Cl)c4Cl)CC3)cc2N1 [Aripiprazole] | 19.3 ± 6.3
Cn1nnc2c(C(N)=O)ncn2c1=O [Temozolomide] | 9.67 ± 1.1
Nc1c(CC(=O)O)cccc1C(=O)c1ccc(Br)cc1 [Bromfenac Sodium] | 13
CC1(C)S[C@@H]2[C@H](NC(=O)[C@H](NC(=O)N3CCN(S(C)(=O)=O)C3=O)c3ccccc3)C(=O)N2[C@H]1C(=O)O [Mezlocillin Sodium] | 13
